Reference: PubChem BioAssay (NCI)
This is part of a sample that, as a whole, favours compounds with a hit. Of some 83,000 tested, about 20% had one in any assay.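 Testing used 96-well plates and a 48-hour single-concentration exposure. Example: -40 means 40% of the starting cells died.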 Active and inactive are the calls of the source. How the source made its calls: active means growth percent below 10; inactive means the rest.

Experiments:
Test in all cases: NCI-60 one-dose screen, 48 h (100 = growth as untreated, 0 = no growth, -100 = all killed)
Details in all cases: 10 µM unless noted
SR leukemia = system: SR leukemia
RPMI-8226 leukemia = system: RPMI-8226 leukemia
OVCAR-8 ovarian = system: OVCAR-8 ovarian
OVCAR-5 ovarian = system: OVCAR-5 ovarian
OVCAR-4 ovarian = system: OVCAR-4 ovarian
SK-OV-3 ovarian = system: SK-OV-3 ovarian
IGROV1 ovarian = system: IGROV1 ovarian
OVCAR-3 ovarian = system: OVCAR-3 ovarian
HS 578T breast = system: HS 578T breast
NCI/ADR-RES ovarian = system: NCI/ADR-RES ovarian
T-47D breast = system: T-47D breast
BT-549 breast = system: BT-549 breast
MDA-MB-435 melanoma = system: MDA-MB-435 melanoma
SW-620 colon = system: SW-620 colon
MCF7 breast = system: MCF7 breast
HCT-116 colon = system: HCT-116 colon
HCC-2998 colon = system: HCC-2998 colon
KM12 colon = system: KM12 colon

Measured: growth

Cc1nn(-c2nc3ccccc3[nH]2)c2c1C(c1ccc3c(c1)OCO3)CC(=O)N2 (stereo unspecified)
inactive: SR leukemia 14% | OVCAR-8 ovarian 36.9% | OVCAR-5 ovarian 105% | OVCAR-4 ovarian 65.1% | SK-OV-3 ovarian 54.9% | IGROV1 ovarian 21.3% | HS 578T breast 38.2% | NCI/ADR-RES ovarian 50.3% | T-47D breast 45.6% | BT-549 breast 49.4% | SW-620 colon 10.8% | MCF7 breast 17.4% | HCC-2998 colon 63.6%
active: RPMI-8226 leukemia -18.4% | OVCAR-3 ovarian -24.3% | MDA-MB-435 melanoma 5.5% | HCT-116 colon 6.24% | KM12 colon 1.53%

CCCN(CCC)CN(CCC)CCC
inactive: SR leukemia 101% | RPMI-8226 leukemia 99.9% | OVCAR-8 ovarian 105% | OVCAR-5 ovarian 102% | OVCAR-4 ovarian 117% | SK-OV-3 ovarian 102% | IGROV1 ovarian 111% | OVCAR-3 ovarian 92.1% | HS 578T breast 98.8% | NCI/ADR-RES ovarian 105% | T-47D breast 102% | BT-549 breast 91.4% | MDA-MB-435 melanoma 99.4% | SW-620 colon 103% | MCF7 breast 93% | HCT-116 colon 95.7% | HCC-2998 colon 104% | KM12 colon 101%

CCCCCCCCCc1cc(CN2CCCCC2)c(O)c(CN2CCCCC2)c1
inactive: RPMI-8226 leukemia 23.7% | OVCAR-8 ovarian 76.6% | OVCAR-5 ovarian 59.8% | OVCAR-4 ovarian 41.3% | SK-OV-3 ovarian 78.3% | IGROV1 ovarian 75.9% | OVCAR-3 ovarian 41.9% | HS 578T breast 72.7% | NCI/ADR-RES ovarian 58.3% | T-47D breast 19.8% | BT-549 breast 70.1% | MDA-MB-435 melanoma 78.4% | SW-620 colon 69.8% | MCF7 breast 44% | HCT-116 colon 39.1% | HCC-2998 colon 68.2% | KM12 colon 50.6%
active: SR leukemia 7.18%

C=C1CC[C@@H]2[C@](C)(COC(C)=O)[C@H](OC(C)=O)CC[C@@]2(C)[C@@H]1CC(NCc1ccc(F)cc1)C1=CCOC1=O (stereo partly specified)
inactive: OVCAR-8 ovarian 18.6% | OVCAR-5 ovarian 99% | OVCAR-4 ovarian 30.9% | SK-OV-3 ovarian 94.3% | IGROV1 ovarian 48.3% | OVCAR-3 ovarian 23.7% | HS 578T breast 72.5% | NCI/ADR-RES ovarian 28.3% | T-47D breast 26.6% | BT-549 breast 28.7% | MDA-MB-435 melanoma 32.7% | SW-620 colon 32% | MCF7 breast 16.6% | HCT-116 colon 33.7% | HCC-2998 colon 89.3% | KM12 colon 46.5%
active: SR leukemia 7.69% | RPMI-8226 leukemia 1.27%

O=c1cc(-c2ccccc2)[nH]c2ccccc12
inactive: SR leukemia 22.8% | RPMI-8226 leukemia 22.4% | OVCAR-8 ovarian 35% | OVCAR-5 ovarian 50.6% | OVCAR-4 ovarian 64.5% | SK-OV-3 ovarian 37.5% | HS 578T breast 25.9% | T-47D breast 47.9% | SW-620 colon 29.8% | MCF7 breast 15.6% | HCT-116 colon 25.1% | HCC-2998 colon 18.5% | KM12 colon 12.7%
active: IGROV1 ovarian -7.72% | OVCAR-3 ovarian -37.8% | NCI/ADR-RES ovarian -2.1% | BT-549 breast -12.2% | MDA-MB-435 melanoma -16.8%

CC(C)C1=C[C@@]23CC[C@@H]4[C@](C)(CCC[C@@]4(C)C(=O)OCC#CCN4CCCC4)[C@H]2C[C@@H]1[C@H]1C(=O)OC(=O)[C@H]13
inactive: SR leukemia 92% | RPMI-8226 leukemia 80.3% | OVCAR-8 ovarian 115% | OVCAR-5 ovarian 97.3% | OVCAR-4 ovarian 92% | SK-OV-3 ovarian 90.5% | IGROV1 ovarian 81.9% | OVCAR-3 ovarian 94.2% | HS 578T breast 99.2% | NCI/ADR-RES ovarian 99.3% | T-47D breast 73.9% | BT-549 breast 87.7% | MDA-MB-435 melanoma 102% | SW-620 colon 109% | MCF7 breast 84.7% | HCT-116 colon 88.8% | HCC-2998 colon 108% | KM12 colon 87.3%

CN1CCCCC1CCN1c2ccccc2Sc2ccc(Br)cc21 (stereo unspecified)
inactive: RPMI-8226 leukemia 46% | OVCAR-8 ovarian 62.3% | OVCAR-5 ovarian 85.9% | OVCAR-4 ovarian 59.4% | SK-OV-3 ovarian 69.6% | IGROV1 ovarian 35.9% | OVCAR-3 ovarian 77.9% | HS 578T breast 81% | NCI/ADR-RES ovarian 73.2% | T-47D breast 77.9% | BT-549 breast 68.5% | MDA-MB-435 melanoma 20.4% | SW-620 colon 79.6% | MCF7 breast 21% | HCT-116 colon 28.8% | HCC-2998 colon 51.3% | KM12 colon 60.7%
active: SR leukemia -32%

CCN(C(=O)CN1CCN(c2cc3c(cc2F)c(=O)c(C(=O)O)cn3C2CC2)CC1)c1nc(-c2ccc(OC)cc2)cs1
active: RPMI-8226 leukemia 3.09% | OVCAR-3 ovarian 6.96%
inactive: SR leukemia 23.7% | OVCAR-8 ovarian 59.6% | OVCAR-5 ovarian 92% | OVCAR-4 ovarian 37.2% | SK-OV-3 ovarian 97.1% | IGROV1 ovarian 67.4% | HS 578T breast 81.8% | NCI/ADR-RES ovarian 59.3% | T-47D breast 78.7% | BT-549 breast 73.1% | MDA-MB-435 melanoma 53.2% | SW-620 colon 49% | MCF7 breast 73.9% | HCT-116 colon 40% | HCC-2998 colon 85.4% | KM12 colon 52.9%

CC/C(Cc1ccccc1)=C(/c1ccc(O)cc1)c1ccc(OCCN2CCCC2)cc1
active: SR leukemia -40.2% | RPMI-8226 leukemia -44.1% | OVCAR-8 ovarian -6.37% | OVCAR-4 ovarian -6.26% | OVCAR-3 ovarian -79.6% | HS 578T breast -28% | NCI/ADR-RES ovarian -8.18% | T-47D breast -25.2% | MDA-MB-435 melanoma -100% | SW-620 colon -78.4% | MCF7 breast -67.7% | HCT-116 colon -87.1% | HCC-2998 colon -90.9% | KM12 colon -75.4%
inactive: OVCAR-5 ovarian 19.8% | SK-OV-3 ovarian 63% | IGROV1 ovarian 13.9% | BT-549 breast 44.7%

COc1cc(NCCCCN=C(N)NC(N)=NC(C)C)c2ncccc2c1
active: OVCAR-4 ovarian -9.62% | IGROV1 ovarian -31.9% | OVCAR-3 ovarian -43.7% | T-47D breast -8.55% | MCF7 breast -94.3% | HCT-116 colon 1.56%
inactive: SR leukemia 98.2% | RPMI-8226 leukemia 17.5% | OVCAR-8 ovarian 45.4% | OVCAR-5 ovarian 87.2% | SK-OV-3 ovarian 100% | HS 578T breast 100% | NCI/ADR-RES ovarian 109% | BT-549 breast 54.8% | MDA-MB-435 melanoma 110% | SW-620 colon 62.9% | HCC-2998 colon 11.9% | KM12 colon 20.1%

O=C1CC(c2nc3ccccc3s2)CN1C1CCCCC1 (stereo unspecified)
inactive: SR leukemia 97.1% | RPMI-8226 leukemia 98.4% | OVCAR-8 ovarian 95.4% | OVCAR-5 ovarian 99.8% | OVCAR-4 ovarian 94.1% | SK-OV-3 ovarian 91.6% | IGROV1 ovarian 95% | OVCAR-3 ovarian 101% | HS 578T breast 98.9% | NCI/ADR-RES ovarian 89.4% | T-47D breast 88.2% | BT-549 breast 97.1% | MDA-MB-435 melanoma 107% | SW-620 colon 107% | MCF7 breast 89.1% | HCT-116 colon 108% | HCC-2998 colon 95.2% | KM12 colon 98%

CC(C)[C@H]1COC(=O)N1[C@@H]1C(=O)N([C@@H](CCC(=O)N2CCN(C3CCCC3)CC2)C(=O)N[C@@H]2CCCc3ccccc32)[C@@H]1/C=C/c1cccc(Br)c1
active: SR leukemia -18.9%
inactive: RPMI-8226 leukemia 14.6% | OVCAR-8 ovarian 62.1% | OVCAR-5 ovarian 88.2% | OVCAR-4 ovarian 53.9% | SK-OV-3 ovarian 52.7% | IGROV1 ovarian 32% | OVCAR-3 ovarian 45.1% | HS 578T breast 51.9% | NCI/ADR-RES ovarian 53% | T-47D breast 39.9% | BT-549 breast 27.6% | MDA-MB-435 melanoma 30.2% | SW-620 colon 45.2% | MCF7 breast 23% | HCT-116 colon 14.3% | HCC-2998 colon 30.8% | KM12 colon 35.6%

C=CC[N+]1(CC)CCN=C1CCCCCCCCCCCCCCCCC (stereo unspecified)
active: SR leukemia -64.7% | RPMI-8226 leukemia -54.7% | OVCAR-8 ovarian -95.2% | OVCAR-5 ovarian -97.5% | OVCAR-4 ovarian -72.2% | SK-OV-3 ovarian -78.9% | IGROV1 ovarian -86% | OVCAR-3 ovarian -94.1% | HS 578T breast -41.3% | NCI/ADR-RES ovarian -21.6% | T-47D breast -62.9% | BT-549 breast -75.9% | MDA-MB-435 melanoma -85% | SW-620 colon -89.7% | MCF7 breast -81.7% | HCT-116 colon -100% | HCC-2998 colon -73.5% | KM12 colon -97.9%

CCCCCCCCOC(=O)CC[C@@H](C)[C@H]1CC[C@H]2[C@@H]3[C@H](OC(=O)CCN)C[C@@H]4C[C@H](OC(=O)CCN)CC[C@]4(C)[C@H]3C[C@H](OC(=O)CCN)[C@]12C
inactive: RPMI-8226 leukemia 77.8% | OVCAR-8 ovarian 69.5% | OVCAR-5 ovarian 92.1% | OVCAR-4 ovarian 75.7% | SK-OV-3 ovarian 90.9% | IGROV1 ovarian 77.2% | OVCAR-3 ovarian 108% | HS 578T breast 79.5% | NCI/ADR-RES ovarian 101% | T-47D breast 88.8% | BT-549 breast 124% | MDA-MB-435 melanoma 74.1% | SW-620 colon 20% | MCF7 breast 10.8% | HCT-116 colon 49.3% | HCC-2998 colon 84.2% | KM12 colon 77.8%
active: SR leukemia -12.9%

COc1ccc(C/C(C)=C(\c2ccc(OCCN3CCCCCC3)cc2)c2ccc(OC(=O)C3CCCCC3)cc2)cc1
inactive: RPMI-8226 leukemia 40.1% | OVCAR-8 ovarian 68.9% | OVCAR-5 ovarian 81.9% | OVCAR-4 ovarian 71.7% | SK-OV-3 ovarian 77.8% | IGROV1 ovarian 52.3% | OVCAR-3 ovarian 63.5% | HS 578T breast 51.6% | NCI/ADR-RES ovarian 73.5% | T-47D breast 38.1% | BT-549 breast 83.7% | MDA-MB-435 melanoma 68.8% | SW-620 colon 64.8% | MCF7 breast 29.3% | HCT-116 colon 38.5% | HCC-2998 colon 56.9% | KM12 colon 63.1%
active: SR leukemia 3.43%

CCN(CC)CCCC(C)Nc1ccnc2c(OC)cccc12 (stereo unspecified)
inactive: SR leukemia 97.3% | RPMI-8226 leukemia 103% | OVCAR-8 ovarian 106% | OVCAR-5 ovarian 102% | OVCAR-4 ovarian 111% | SK-OV-3 ovarian 117% | IGROV1 ovarian 109% | OVCAR-3 ovarian 146% | HS 578T breast 127% | NCI/ADR-RES ovarian 110% | T-47D breast 119% | BT-549 breast 118% | MDA-MB-435 melanoma 118% | SW-620 colon 115% | MCF7 breast 101% | HCT-116 colon 112% | HCC-2998 colon 115% | KM12 colon 113%

O=[N+]([O-])c1cccc(C2CC(c3ccccc3)=Nc3ccccc3S2)c1 (stereo unspecified)
inactive: RPMI-8226 leukemia 16.1% | OVCAR-8 ovarian 61.9% | OVCAR-5 ovarian 109% | OVCAR-4 ovarian 81.7% | SK-OV-3 ovarian 97.7% | IGROV1 ovarian 91.8% | OVCAR-3 ovarian 88% | HS 578T breast 95.9% | NCI/ADR-RES ovarian 98.3% | T-47D breast 84.9% | BT-549 breast 78.5% | MDA-MB-435 melanoma 112% | SW-620 colon 25.6% | MCF7 breast 16.2% | HCT-116 colon 47.9% | HCC-2998 colon 108% | KM12 colon 35.7%
active: SR leukemia -40.3%
